# Source: PubChem BioAssay AID588342 (National Center for Advancing Translational Sciences (NCATS), 2011)
# The whole screen tested about 360,000 compounds, of which about 25,000 (6.9%) were called active. Inconclusive results (about 9%) are left out. Many of the other results were omitted from the sample, so actives are more common in it than they were. A number with no mark means an inactive call. Calls come from the whole dose curve; as a rule, active = well fitted inhibition curve with a large enough effect; inconclusive = small, poorly fitted or top-dose-only effect; inactive = flat fitted curve, though single readings scatter.
# Biological target: Luciferin 4-monooxygenase (Photinus pyralis) (UniProt P08659)
# Sequence (P08659 whole entry, looked up): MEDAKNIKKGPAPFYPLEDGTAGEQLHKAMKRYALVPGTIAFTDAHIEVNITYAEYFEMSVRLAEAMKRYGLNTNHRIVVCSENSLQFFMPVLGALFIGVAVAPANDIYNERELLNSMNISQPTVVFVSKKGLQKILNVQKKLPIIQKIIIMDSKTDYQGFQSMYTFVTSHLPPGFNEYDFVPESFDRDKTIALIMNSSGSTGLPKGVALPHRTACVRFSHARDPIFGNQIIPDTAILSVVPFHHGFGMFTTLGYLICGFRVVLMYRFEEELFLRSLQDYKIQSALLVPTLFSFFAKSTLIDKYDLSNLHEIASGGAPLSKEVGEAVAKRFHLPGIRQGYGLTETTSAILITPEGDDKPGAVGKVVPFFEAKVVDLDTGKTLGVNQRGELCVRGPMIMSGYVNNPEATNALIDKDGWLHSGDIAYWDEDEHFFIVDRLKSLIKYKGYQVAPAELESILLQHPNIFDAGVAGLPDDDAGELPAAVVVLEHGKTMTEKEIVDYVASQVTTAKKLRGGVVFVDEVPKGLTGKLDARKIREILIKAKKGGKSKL
# Experiment: qHTS profiling assay for firefly luciferase inhibitor/activator using purifed enzyme and Km concentrations of substrates (counterscreen for miR-21 project); note: nearly all actives have a fitted effect of over 55% in size;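 for activity change, negative = inhibition: plate controls were vehicle for no effect and reference inhibitor for full effect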
# Conditions: purified FLuc, luminescence inhibition; series mostly up to 57.5 µM; activity change, negative = inhibition: at the top concentration
# Summary of the method: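 Purified P. pyralis luciferase (10nM final) with 10uM D-luciferin and 10uM ATP (Km levels) in 50mM Tris acetate pH 7.5, 10mM Mg acetate, 0.01% Tween-20, 0.05% BSA; qHTS 6-point titration, ~60 µM downward; luminescence read.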
# Potency is the fitted concentration of half-maximal effect.
SMILES,"activity change, negative = inhibition",Potency
O=C(c1cccc(Cl)c1)N1CCN(CCc2ccncc2)CC1,0.749%,–
Cn1c2cc(B(O)O)sc2c2cnn(Cc3ccccc3F)c(=O)c21,-0.41%,–
COc1cccc(CN(C)C(=O)CC23CC4CC(CC(C4)C2)C3)c1OC,-15%,–
CC(=O)Nc1cccc(NC(=O)CSc2nccn2Cc2ccc3c(c2)OCO3)c1,-7.66%,–
CCc1ccc(NC(=O)c2cc(S(=O)(=O)N3CCCC(C)C3)cn2C)cc1 (configuration not stated),-1.37%,–
CC(=N\NC(=O)c1cc(Br)ccc1O)/C(=N/O)C(=O)Nc1ccccc1,–,15.1 µM (active)
C/C(=N\NC(=O)Cc1ccc(Br)cc1)c1cccnc1,-0.0582%,–
CNC(=S)NNC(=O)c1sccc1OCc1ccccc1,0.426%,–
Fc1ccc(-n2ncc3c(Nc4ccc(Oc5ccccc5)cc4)ncnc32)cc1,-2.7%,–
Cc1ccccc1NC(=O)Cc1nc(COC(=O)c2ccc(C(F)(F)F)cc2)cs1,3.93%,–
Cc1cccc(NC(=O)c2ccc3nsnc3c2)c1C,-18.7%,–
O=C(CN(CC1CCCO1)C(=O)CNS(=O)(=O)c1ccc(F)cc1)NCc1ccco1 (configuration not stated),-0.026%,–
Cc1cc(C)c2oc(-c3cccc(NC(=O)c4cccc(F)c4)c3C)nc2c1,–,0.849 µM (active)
Cc1cc(C)cc(NC(=O)CSc2nc(=O)n(CCN3CCOCC3)c3c2CCC3)c1,-2.95%,–
O=C(N/N=C/c1cccnc1)c1ccc(NC(=O)c2ccc(F)cc2)cc1,-5.04%,–
COC(=O)Cc1ccc(OC(=O)C2CCN(S(=O)(=O)c3ccc(OC)c(OC)c3)CC2)cc1,1.97%,–
O=C(CNC(=O)c1cccnc1)N/N=C/c1cc(Br)c(O)c(Br)c1,2.48%,–
Cc1c(-c2cccc(NC(=O)C(C)(C)C)c2)nc2ncccn12,-5.1%,–
COc1ccc(C)cc1NC(=S)N1CCOCC1,5.69%,–
O=C(CNS(=O)(=O)c1ccc2ccccc2c1)Nc1ccc(F)c(F)c1F,-0.997%,–
CN(C)S(=O)(=O)N1CCC(Oc2cccc(C(=O)NCCCC3CCCC3)c2)CC1,–,16.9 µM (active)
COc1ccc2c(c1)c(=O)c(C(=O)c1ccccc1)cn2CC(=O)Nc1ccc2c(c1)OCCO2,-2.53%,–
NS(=O)(=O)c1ccc(NS(=O)(=O)/C=C/c2ccccc2)cc1,–,inactive
COC(=O)c1cc(NC(=O)c2sc3ccccc3c2Cl)cc(C(=O)OC)c1,5.83%,–
NC(=O)CSc1c[nH]c2ccccc12,-10.3%,–
COc1ccc(Cn2cccc(NC(=O)Nc3ccc(C#N)cc3)c2=O)cc1,-0.943%,–

SMILES,"activity change, negative = inhibition",Potency
CCOCc1nnc(NC(=O)CSc2ccc(C)cc2)s1,2.73%,–
O=C(O)c1ccc(N/N=C/c2cn(-c3ccccc3)nc2-c2cccs2)cc1,–,0.107 µM (active)
Oc1ccccc1-c1cc(-c2ccc(Cl)cc2)n[nH]1,–,0.953 µM (active)
CCOc1ccccc1NC(=O)c1ccc2c(c1)CCN2S(=O)(=O)c1ccc(C)cc1,-0.319%,–
CCCN(CCC)C(=O)C(Cc1ccccc1)NS(=O)(=O)c1ccc2c(c1)c(=O)n(C)c(=O)n2C (configuration not stated),-0.122%,–
COc1ccc(C(=O)Nc2cc(C)c(NC(=O)c3ccccc3OC)cn2)cc1,–,2.13 µM (active)
CC(=O)Nc1ccc(NC(=O)COc2ncnc3ccccc23)cc1,2.39%,–
COc1ccccc1OCc1ccc(C(=O)N2CCN(C)CC2)o1,3.42%,–
O=C(NC(=S)Nc1ccc(Cl)cc1Cl)C1CC1,–,21.3 µM (active)
OC(c1ccccc1)C(CN1CCOCC1)c1ccccc1 (configuration not stated),-1.86%,–
O=C(Cc1ccccc1)Nc1ccc(C(=O)Nc2ccccc2C(=O)O)cc1,-0.802%,–
COc1cccc(C(=O)N2CCC(n3nccc3NC(=O)C3CCOC3)CC2)c1 (configuration not stated),1.7%,–
Cc1ccc(C)c(CSc2nc(-c3ccco3)nc3c2c(=O)n(C)c(=O)n3C)c1,0.834%,–
c1ccc(CN2CCC(N=C3NN=C(c4ccc5c(c4)OCCO5)CS3)CC2)cc1,-19.4%,–
COCCN(C(=O)CSCc1ccc(C)cc1)c1c(N)n(CC(C)C)c(=O)[nH]c1=O,-1.29%,–
CN(C)c1nc(N)nc(Cn2nnc(-c3ccc(C(F)(F)F)cc3)n2)n1,-0.922%,–
CNC(=O)n1ccc(C(=O)N2CCCCC2)n1,2.3% [at 2.3 µM],–
COc1ccc(CNC(=O)COC(=O)c2ccc(C)c(S(=O)(=O)N3CCOCC3)c2)cc1OC,-0.832%,–
CN(C)S(=O)(=O)c1cccc(NC(=O)COc2ccc3ccccc3c2)c1,–,6.01 µM (active)
CC(C)Oc1ccc(S(=O)(=O)N2CCOCC2)cc1NC(=O)C1CCCC1,0.0682%,–
Cc1ccc(S(=O)(=O)N2CC(O)C[C@H]2C(=O)OCC(=O)Nc2ccc(N3CCOCC3)cc2)cc1C (some centres not stated),-11.1%,–
Cc1ccc2c(c1)c1ncnc(N3CCc4ccccc4C3)c1n2C,–,13.5 µM (active)
Cc1onc(-c2ccccc2)c1C(=O)N1CCN(S(=O)(=O)c2ccccc2C(F)(F)F)CC1,3.66%,–
COCC(C)NS(=O)(=O)c1ccc(N2CCCCS2(=O)=O)cc1 (configuration not stated),1.96%,–
COc1ccccc1CN(C)C(=O)c1cc2ccccc2o1,-12.7%,–
CSc1ccc(CCNC(=O)c2cc(C)nc3c2c(C)nn3-c2cccc(F)c2)cc1,-1.61%,–
